Bioassay records deposited in PubChem BioAssay by National Center for Advancing Translational Sciences (NCATS).
In the library only some 17% were active in any assay of this set; here they are far more common.
HepG2 tox – counter-screen for TGF-b inhibitors: cytotoxicity in HepG2 cells | Potency, µM (top dose mostly 46.1 µM), without a hit: at the highest dose activity change, negative = cytotoxicity, hits mostly cytotoxic | 0.76% of 410,000 active | HepG2 CAGA-GFP viability, ATP luminescence, 18 h
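HepG2 CAGA-GFP cells (1000/well, DMEM with 1% FBS) received compound, then TGF-beta at 500 pg/mL final, and were incubated 18 hours at 37 degrees C. Viability was read by CellTiter-Glo luminescence. Media-only wells were set as complete cell-killing and DMSO as no toxicity.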
HT1080 IDH1KD tx – HT-1080 IDH1 knockdown cell toxicity (counter line); HT-1080 IDH1 knockdown viability, ATP luminescence, 48 h; Potency, µM (top dose mostly 46.1 µM), without a hit: at the top dose activity, negative = toxicity, hits mostly cytotoxic; 2% of 360,000 active; AID 686971;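 note: 0% = DMSO wells and -100% = cell-free medium wells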
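Cytotoxicity counter-line: IDH1KD HT-1080, 48 h, CellTiter-Glo. Curves classed by r2, magnitude and activity.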
HT1080-NT tox – kills 2HG-producing HT-1080-NT fibrosarcoma cells. HT-1080-NT fibrosarcoma viability, CellTiter-Glo ATP luminescence, 48 h. Potency, µM (highest dose often 46.1 µM), without a hit: at the top dose activity, negative = less viability, usual class: cytotoxic. 1.6% of 360,000 active;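 note: NT is the 2HG producing partner of a matched IDH1 knockdown line; 0% = DMSO-treated cells and -100% = media-only wells without cells; nearly all actives have a fitted effect of over 55% in size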
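HT-1080-NT fibrosarcoma cells (2HG-overproducing), 750 cells/well in RPMI with 5% FBS, dosed after 2 h and incubated 48 h at 37C. CellTiter-Glo luminescence normalized to DMSO and no-cell wells; concentration-response curves fitted and classed.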
DT40 TDP1 CPT – growth inhibition of DT40 Tdp1-/-;hTDP1 cells with camptothecin (screen for TDP1 inhibitors). 12% of 420,000 active. AID 686979. Potency, µM (series often up to 46.2 µM), without a hit: top-dose activity change, negative = growth inhibition, actives largely listed as inhibitors. chicken DT40 Tdp1-/-;hTDP1 cells + 20 nM CPT, ATP luminescence, 48 h; note: % is set by controls: 0 for no effect and ±100 for the full control effect; nearly all actives have a fitted effect of over 55% in size
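Chicken DT40 Tdp1-/- cells complemented with human TDP1, 400 cells/well, exposed to compounds plus 20 nM camptothecin for at least 48 h at 37 C; viability read as ATP content by CellTiter-Glo luminescence.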
TGFb inhibitor – inhibitors of TGF-b signaling; HepG2 CAGA-GFP TGF-b/SMAD3 reporter, GFP fluorescence, 18 h; TGF-beta stimulated, 500 pg/mL final; Potency, µM (highest dose often 46.1 µM), inactives show top-dose activity, negative = inhibition, most hits filed as inhibitors; 1.2% of 410,000 active; note: % is set by controls: 0 for no effect and ±100 for the full control effect; nearly all actives have a fitted effect of over 65% in size
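Per well, imaged GFP fluorescence of HEPG2 CAGA-GFP cells gives the signal; cells get compound, then TGF-beta (500 pg/mL final), 18 h at 37 degrees C; %Activity versus -TGF-beta and +DMSO controls.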
DT40 TDP1 no CPT – qHTS for Inhibitors of human tyrosyl-DNA phosphodiesterase 1 (TDP1): qHTS in cells in absence of CPT; DT40 Tdp1-/- hTDP1 cells, no CPT, ATP luminescence, 48 h; Potency, µM (doses to about 46.2 µM), inactives show top-dose activity change, negative = growth inhibition, most hits filed as inhibitors; 15% of 420,000 active; AID 686978, 2013; note: % is set by controls: 0 for no effect and ±100 for the full control effect; nearly all actives have a fitted effect of over 55% in size
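Cells were dispensed at 400 per well, compounds added by pin tool, plates incubated ≥48 hr at 37 °C, then CellTiter-Glo added for 30 min at room temperature before luminescence reading. Line: DT40 Tdp1-/- complemented with hTDP1; camptothecin omitted.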
Numbers without * were called inactive; u = inconclusive; x = no result given; [ ] = dose if it differs, or a comment. Calls come from the whole dose curve; as a rule, active = well fitted curve in the direction sought with a large enough effect; inconclusive = small, poorly fitted or top-dose-only effect, or another doubt; inactive = no such curve, though single readings can be large; an effect the other way counts as inactive or inconclusive. Potency is the fitted concentration of half-maximal effect.

SMILES	HepG2 tox	HT1080 IDH1KD tx	HT1080-NT tox	DT40 TDP1 CPT	TGFb inhibitor	DT40 TDP1 no CPT
CCOc1ccc(Nc2nc3cc(S(=O)(=O)CC)ccc3o2)cc1	-27%	-10%	-1%	-3%	u	u
COc1ccc(OC)c2c(/C=C/c3ccc(N(C)C)cc3)ccnc12	9%	x	x	10µM*	0%	6.3µM*
CCCCOc1ccc(/C=C/C2=CC(C)(C)NC(=S)N2)cc1OCC	-16%	u	-26%	u	-2%	13µM*
COCc1c(C(=O)N2CCCCCC2)cnn1-c1nccc(-c2cccs2)n1	x	x	x	-1%	x	-5%
CCO[C@H]1OC(C(=O)NCc2nc3ccccc3[nH]2)=C[C@@H](C2CC2)[C@@H]1CCCO	7%	2.1µM*	u	0.82µM*	-21%	0.58µM*
CC(NC(=O)c1ccco1)C(=O)N1CCN(c2ccccc2)CC1 (stereo not drawn)	2%	1%	0%	10%	7%	-15%
Cc1[nH]n(-c2ccc(Br)cc2)c(=O)c1/C=N/NC(=O)c1ccccc1	-42%	u	u	4.6µM*	3.5µM*	2.9µM*
O=C(Nc1ccc(F)cc1)Nc1ccc2snnc2c1	-41%	x	x	3.7µM*	u	6.5µM*
COc1ccc(S(N)(=O)=O)cc1C(=O)NC1CCCc2ccccc21 (stereo not drawn)	2%	5%	17%	-30%	-8%	-10%
CCOc1ccc(NC(=O)CCS(=O)(=O)c2ccc(Br)s2)cc1	-14%	x	x	18µM*	-18%	15µM*
O=C(NCCCN1CCOCC1)c1onc(CSc2ccc(F)c(F)c2)c1C(=O)NCCCN1CCOCC1	-14%	-3%	-8%	-1%	-9%	-13%
Fc1ccc(-c2nc3c4ccccc4ccn3c2CC2CCCCC2)cc1	-36%	1%	6%	15µM*	-25%	21µM*
O=C(Nc1ccccc1O)c1ccc(NS(=O)(=O)c2cccc3cccnc23)cc1	-45%	u	-26%	4.1µM*	u	7.3µM*
CCOc1ccc(/C=N/NC(=O)c2nnn(-c3nonc3N)c2-c2ccc(OCC)cc2)cc1	-12%	-2%	-2%	4%	5%	4%
CSc1ncc2c(n1)-c1ccccc1N(Cc1ccccc1C)S2(=O)=O	0%	x	x	u	5%	-23%
COc1ccc(Cn2c(C(=O)O)c(CNCc3ccccc3F)c3ccc(OC)cc32)cc1	-47%	x	x	u	x	16µM*
CCCCn1c(=O)n(Cc2cccc(F)c2)c(=O)c2c1ncn2Cc1ccco1	-19%	-9%	-7%	u	3%	u
CC(=O)c1ccc2c(c1)N(Cc1ccccc1Cl)C(=O)C(C)S2 (stereo not drawn)	-18%	-9%	-16%	u	-12%	u
Cc1ccc(F)c(NC(=O)Nc2ccc3snnc3c2)c1	-27%	x	x	21µM*	-27%	21µM*
COc1ccccc1Cn1c(=S)[nH]c2cc(C(=O)NCC(OC)OC)ccc2c1=O	1%	9%	5%	u	-3%	-13%
O=c1c2sc3ccccc3c2n(Cc2cccc(C(F)(F)F)c2)c(=O)n1Cc1ccco1	-26%	x	x	u	u	u
Fc1cccc(CCN2CCNC[C@@H]2Cc2ccccc2)c1	3%	-8%	-4%	u	-3%	u
CCOC(=O)c1cnc2ccc(C(=O)OC)cc2c1Nc1ccc2c(c1)OCCO2	-3%	23%	16%	u	-8%	u
COCCNC(=O)c1c(N)n(-c2ccccc2)c2nc3ccccc3nc12	-2%	12%	-3%	-29%	-8%	-25%
COc1ccc(CCNC(=O)CN2C(=O)C(=O)N(C3CCCC3)C2=O)cc1OC	4%	2%	1%	-9%	11%	12%
SMILES	HepG2 tox	HT1080 IDH1KD tx	HT1080-NT tox	DT40 TDP1 CPT	TGFb inhibitor	DT40 TDP1 no CPT
CC(C)c1ccc(NC(=O)CSc2nc3ccccc3nc2N2CCCC2)cc1	-18%	7%	16%	18µM*	-3%	13µM*
CCOC(=O)c1c(C)oc2nc(C)nc(NCc3ccc(F)cc3)c12	-14%	x	x	u	-11%	16µM*
N#Cc1c(NC(=O)c2cnccn2)sc2c1CCCC2	4%	-24%	-20%	9.2µM*	-3%	12µM*
COc1ccc(CC(N)c2csc(Nc3cc(NCc4ccco4)ncn3)n2)cc1 (stereo not drawn)	11µM*	u	u	u	u	13µM*
CC1CCCCC12NC(=O)N(CC(=O)c1ccc(Cl)s1)C2=O (stereo not drawn)	1%	-4%	2%	u	0%	-3%
COc1ccc(CN2CCCC(c3nc(-c4ccncc4)ncc3-c3ccccc3)C2)cc1OC (stereo not drawn)	x	x	x	-5%[9.04 µM]	x	-3%
COc1ccc(OC)c(S(=O)(=O)N2CCN(C(=O)CCc3ccccc3)CC2)c1	-19%	-2%	-5%	-3%	0%	-15%
Oc1ccc(CN2CCN(c3ccccc3)CC2)c2cccnc12	-35%	0.71µM*	1.1µM*	5.2µM*	u	3.3µM*
COc1ccc(CCNC(=O)CCc2c(C)nc3cc(-c4cccc(F)c4)nn3c2C)cc1OC	2%	x	x	8.2µM*	u	8.2µM*
CCCN(CCC)CCCNC(=O)Cn1cnc2onc(-c3ccc(F)cc3)c2c1=O	-41%	x	x	-14%	-16%	-25%
O=C1c2ccccc2C(=O)c2c(Nc3ccc(CCO)cc3)ccc(O)c21	-32%	-20%	-21%	u	-25%	16µM*
O=C(c1cccnc1)N1c2ccccc2Sc2ccccc21	-18%	-11%	-3%	15µM*	-6%	15µM*
COc1ccc(C(=O)Nc2cccc(C(=O)OCc3cc(=O)n4nc(C5CC5)sc4n3)c2)cc1	-32%	x	x	u	-3%	u
CC(=O)Nc1cccc(NC(=O)CSc2n[nH]c(-c3ccccc3)n2)c1	5%	6%	2%	-1%	8%	6%
